Source: PubChem BioAssay AID651820 (National Center for Advancing Translational Sciences (NCATS), 2012)
The whole screen tested about 340,000 compounds, of which about 12,000 (3.5%) were called active. Roughly 18% stayed inconclusive and do not appear here. The sample as a whole holds a higher share of actives than the screen did. A number with no mark means an inactive call. Calls follow the shape of the dose curve; as a rule, active = well fitted inhibition curve with a large enough effect; inconclusive = small, poorly fitted or top-dose-only effect, or another doubt; inactive = no such curve, though single readings can be large or run the other way.

experiment: qHTS Assay for Inhibitors of Hepatitis C Virus (HCV); settings: Huh7.5.1 HCVcc-Cre infection, luciferase reporter, 44 h; series mostly up to 41.8 µM; activity change, negative = inhibition: at the top concentration
Outline: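 Reporter virus HCVcc-Cre (~0.5 moi) infects cells exposed to compound; seeding density 1,000 cells/well with 4 h settling beforehand. Luminescence, 15 sec read, taken 44 h post-infection following a 15 min RT substrate incubation.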
% is scaled to controls: 0 for no effect and ±100 for the full control effect; potency is read from the fitted curve at half-maximal effect.

Row | SMILES | activity change, negative = inhibition [%] | Potency
1 | COc1ccc(CCNc2ncnc3nc[nH]c23)cc1OC | – | 11.2 µM (active)
2 | c1ccc2c(c1)OC1OC2Oc2ccccc21 | 30.9 | –
3 | COCCN(C(=S)Nc1ccccc1OC)C1CCN(C(C)C)CC1 | -1.86 | –
4 | COc1ccccc1N1CCN(CC(=O)Nc2ccnn2C2CCCC2)CC1 | -3.97 | –
5 | COc1ccc(CCNC(=O)C(=O)NCC2OCCN2S(=O)(=O)c2ccc(OC)c(C)c2)cc1 (stereo not given) | – | 15.8 µM (active)
6 | COc1ccc(C(=O)CSc2nnc(-c3ccco3)o2)cc1 | -11.4 | –
7 | CNC(=O)NC(=O)C(C)N1CCN(C/C=C/c2ccccc2)CC1 (stereo not given) | 2.6 | –
8 | O=C(N/N=C/c1ccoc1)c1ccc(Cl)cc1Cl | -0.768 | –
9 | CC1CCN(C(=O)COC(=O)c2cc(S(=O)(=O)N3CCOCC3)ccc2Cl)CC1 | 9.19 | –
10 | CCOc1ccc(NC(=O)CSc2nncn2C)cc1 | 28.2 | –
11 | COc1cccc(/C=N/Nc2ccc(Cl)nn2)c1 | -5.2 | –
12 | Cc1cc(C)c(C)c(S(=O)(=O)Nc2cccnc2)c1C | 3.82 | –
13 | COc1ccc(C(=O)NCc2ccc(Cl)cc2)cc1S(=O)(=O)N1CCCC1 | 7.82 | –
14 | C=CCc1ccc(OCC(O)CN2CCN(Cc3ccccc3)CC2)c(OC)c1 (stereo not given) | -23.4 | –
15 | COC(=O)C1CCN(C(=O)NC2CC(=O)N(c3ccc4c(c3)OCCO4)C2)CC1 (stereo not given) | 7.38 | –
16 | Cc1ccc(CSc2ccc(S(=O)(=O)N3CCCCC3)cn2)cc1 | -5.06 | –
17 | C/C=C/c1ccc(OCCCCN2CCC(C)CC2)c(OC)c1 | – | 14.1 µM (active)
18 | Cc1cc(Br)ccc1NC(=O)c1cnc(N2CCN(c3ccccn3)CC2)c2ccccc12 | – | 2.51 µM (active)
19 | Cc1ccc(NC(=O)CSCC(=O)Nc2sccc2C#N)cc1 | 7.78 | –
20 | CCc1cccc(CC)c1NC(=S)Nc1ccc2cn[nH]c2c1 | -0.0519 | –
21 | COc1ccccc1-n1cnc2cc(NS(=O)(=O)c3ccccc3)ccc21 | – | 22.4 µM (active)
22 | COc1ccc(-c2csc(NC(=O)c3ccc(N4C(=O)CCC4=O)cc3)n2)cc1OC | -26.9 | –
23 | COc1ccc(CCN2CC(C(=O)OCC(=O)NCc3ccccc3Cl)CC2=O)cc1OC (stereo not given) | -7.78 | –
24 | O=C(CCC(=O)c1cccs1)Nc1nc2ccccc2s1 | -15 | –
25 | COc1ccc(/C=N/Nc2nc3ccccc3o2)cc1OC | -3.83 | –

Row | SMILES | activity change, negative = inhibition [%] | Potency
26 | O=C(c1ccc(N2CCOCC2)c([N+](=O)[O-])c1)N1CCN(c2ccccc2F)CC1 | 10.7 | –
27 | CCOc1ccc(Br)cc1CSC(=N)N | – | 11.2 µM (active)
28 | Cc1cccn2c(=O)c3cc(C#N)c(=NC(=O)c4cccnc4)n(CC4CCCO4)c3nc12 (stereo not given) | 2.8 | –
29 | O=C(Nc1cccc(Cl)c1)C1CCCN(c2cnccn2)C1 (stereo not given) | 7 | –
30 | COc1ccccc1C(=O)NCCC(=O)NCC(c1ccco1)N1CCCCC1 (stereo not given) | 32.7 | –
31 | COC(=O)CC(CC(=O)OC)n1cccc1 | 12.6 | –
32 | CC(=O)c1cccc(NC(=O)c2ccncc2)c1 | 1.02 | –
33 | O=c1ccc(S(=O)(=O)N2CCCC2)cn1Cc1nc(-c2ccccc2)no1 | -19.5 | –
34 | Cc1ccc(-c2nn(-c3ccccc3)cc2C(=O)NCCCN2CCCC2=O)cc1 | 1.07 | –
35 | C[C@@H]1CN([C@H](C)CO)C(=O)c2cc(NC(=O)NC3CCCCC3)ccc2O[C@H]1CN(C)S(C)(=O)=O | 0.0101 | –
36 | CCC(C)N(C(=O)CSc1nnnn1-c1ccccc1OC)C1CCS(=O)(=O)C1 (stereo not given) | -3.37 | –
37 | CC(C)=C(NC(=O)c1ccccc1)C(=O)N/N=C(\C)c1ccccc1O | 12.9 | –
38 | Cc1nc(Nc2ccccc2C)c2cnn(C)c2n1 | 8.38 | –
39 | CC1(C)O[C@@H]2[C@H](O1)[C@@H](COS(=O)(=O)O)O[C@H]2n1cnc2c(=O)[nH]cnc21 | -18 | –
40 | CCn1c(SCC(=O)Nc2ccc(Br)cc2)nc2sc3c(c2c1=O)CCN(C)C3 | – | 4.47 µM (active)
41 | COc1cc(OC)cc(C(=O)Nc2ccc(S(=O)(=O)Nc3cc(C)on3)cc2)c1 | 21.4 | –
42 | O=C(CNC(=O)c1ccccc1Br)NCCSc1ccc(Br)cc1 | -3.3 | –
43 | N#C/C(=C1/CCCN1)c1ccccn1 | -11.2 | –
44 | CCOC(=O)CSc1nc2c(sc(=S)n2CCc2ccccc2)c(=O)n1Cc1ccco1 | – | 14.1 µM (active)
45 | O=C(Cn1nnc(-c2ccccc2)n1)NC(=O)NC1CCCC1 | 31.6 | –
46 | O=S1(=O)CSCS(=O)(=O)C1 | 4.27 | –
47 | NC(=O)COC(=O)/C=C/c1ccc2ccccc2n1 | -4.15 | –
48 | Cc1nn(-c2ccc([N+](=O)[O-])cc2)c(N)c1-c1ccccc1 | -16.2 | –
49 | CCOC(=O)c1nc(Nc2ccc(C(=O)OC)cc2)c2ccccc2n1 | -16 | –
50 | CCn1nc(NC(=O)c2ccco2)c2cc3ccc(C)cc3nc21 | – | 10 µM (active)
